Counter-ions that a name gives are not always drawn.
Each compound was assayed on NCI-H1688 (assay: inhibition of cell viability relative to untreated control (fraction); higher = stronger growth inhibition, active = 0.5 or more). Conditions: 30 µM; 24 h.
Method in brief: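 Viability of NCI-H1688 small cell lung cancer cells was assessed with Cell Counting Kit-8 by absorbance at 450 nm, in triplicate, after a 24 h exposure to a natural compound library (TargetMol) at 30 µM at 37°C and 5% CO2. The cells had been seeded at 3 × 10^3 cells/well in 96-well plates 24 h before treatment. Inhibition of cell viability is reported as a fraction, derived from viability normalised against untreated cells.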

Compound | inhibition of cell viability
C[C@]12CC[C@@H]3c4ccc(O)cc4CC[C@H]3[C@@H]1C[C@@H](O)[C@@H]2O [Estriol] | 0.0233 (inactive)
COc1ccc([C@@H]2OC[C@H]3[C@@H]2CO[C@@H]3c2ccc(O[C@@H]3O[C@H](CO)[C@@H](O)[C@H](O)[C@H]3O)c(OC)c2)cc1OC [Forsythin] | -0.0217 (inactive)
CC1(C)O[C@H]2CC(=O)OC[C@]23[C@H]2CC[C@@]4(C)[C@H](c5ccoc5)OC(=O)[C@H]5O[C@]54[C@]2(C)C(=O)C[C@@H]13 [Limonin] | -0.0414 (inactive)
O=c1ccc2ccccc2o1 [Coumarin] | -0.151 (inactive)
Cc1c(C)c2c(c(C)c1O)CC[C@@](C)(CCC[C@H](C)CCC[C@H](C)CCCC(C)C)O2 [Vitamin E] | -0.243 (inactive)
OC[C@@H](O)[C@H](O)[C@@H](O)CO [Xylitol] | 0.015 (inactive)
COc1cc2ccc(=O)oc2cc1O [Scopoletin] | -0.00563 (inactive)
C[C@]12CCC(=O)C=C1CC[C@@H]1[C@@H]2CC[C@@]2(C)[C@H]1CC[C@]2(O)C(=O)CO [Cortodoxone] | -0.112 (inactive)
CC(C)=CCOc1c2ccoc2cc2oc(=O)ccc12 [Isoimperatorin] | -0.0286 (inactive)
O=C(O)C=CC=Cc1ccccc1 [5-Phenyl-2,4-pentadienoic acid] | -0.102 (inactive)
COC(=O)[C@@H]1[C@H]2C[C@H]3c4[nH]c5ccccc5c4CCN3C[C@@H]2CC[C@@H]1O [Yohimbine hydrochloride] | 0.0994 (inactive)

— the supplement of paper PMC11634586
